{"source": "PubChem BioAssay (NCI)", "note": "The panel holds about 83,000 compounds, 20% with a hit somewhere; the sample as a whole holds those more often.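 The endpoint reported here, percent growth, reads 100 for growth as untreated, 0 for no net growth and -100 for all cells dead.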 A number with no mark means an inactive call. Activity calls are given as the source filed them. The calls were made as follows: active = growth percent below 10; inactive = the rest."}
{"system": "HL-60(TB) leukemia", "experiment": "NCI-60 one-dose screen, 48 h (100 = growth as untreated, 0 = no growth, -100 = all killed)", "details": "10 µM unless noted"}
{"compound": "CO[C@@H](C(=O)N1Cc2[nH]nc(NC(=O)c3ccc(N4CCN(C)CC4)cc3)c2C1)c1ccccc1", "growth": "16.8%"}
{"compound": "CCN(CC)CCCNCCCNc1cc(OC)cc2cccnc12", "growth": "-3.42% (active)"}
{"compound": "O=C(N=C1C(=O)C2(CCCCC2)C2(N=C(c3ccccc3)OC2=O)C12CCCCC2)c1ccccc1", "note": "(stereo unspecified)", "growth": "71.8%"}
{"compound": "Cc1ccc(C(=O)NN2C(=O)CSC2c2cccc([N+](=O)[O-])c2)cn1", "note": "(stereo unspecified)", "growth": "82.7%"}
{"compound": "Cc1ccc(C(=O)N/N=C/c2cccc(Oc3ccccc3)c2)cn1", "growth": "9.21% (active)"}
{"compound": "CCOC(=S)Sc1ccc([N+](=O)[O-])cc1[N+](=O)[O-]", "growth": "-25.6% (active)"}
